This is a sample that favours compounds with a hit; in the whole collection about 7.7% have one here.
TbPYK inhibitor: inhibitors of Trypanosoma brucei pyruvate kinase; TbPYK enzyme, Kinase-Glo Plus ATP luminescence, 45 min; Potency, µM (top dose mostly 76.8 µM), usual class: inhibitors; 410,000 tested, 0.12% active; further: nearly all actives have a fitted effect of over 50% in size
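Luminescence from Kinase-Glo Plus, added after a 45-minute room-temperature reaction, served as the end-point read-out. The enzyme and substrate were preincubated with compound before ADP (130 uM final) initiated turnover. Concentration-effect curves came from normalized qHTS data.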
Sm TGR inh: blocks Schistosoma mansoni thioredoxin glutathione reductase; Q962Y6; purified TGR, DTNB reduction, TNB absorbance 405 nm; Potency, µM (series often up to 114 µM), usual class: inhibitors; 360,000 tested, 3% active; further: nearly all actives have a fitted effect of over 60% in size
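Kinetic colorimetric format: TGR-catalysed, NADPH-driven DTNB reduction monitored via TNB absorbance. Enzyme dispensed at 20 nM; compound exposure 15 min at room temperature before reaction start.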
FMDV antiviral: antivirals against foot and mouth disease virus; FMDV antiviral cell-based qHTS; Potency, µM (series often up to 57.9 µM), actives largely listed as inhibitors; 410,000 tested, 1.2% active; AID 1159524; calls by dose curve; tested in HEK293T cells; further: read-out not given here; nearly all actives have a fitted effect of over 45% in size
HCMV antiviral: blocks human cytomegalovirus replication. 410,000 tested, 4.5% active. activity change, negative = inhibition, % at 57.5 µM. HFF cells, HCMV-luciferase reporter, 72 h; hits give low values; in the data active means activity change below about -60%; inconclusive means no clear call, values can overlap the other calls; inactive means above about -39%
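Steps: HFFs plated, 16 h 37C; compounds added; HCMV-luciferase added to MOI 1 PFU/cell; 72 h 37C; OneGlo reagent, 5 min room temperature; luminescence read, normalized to controls.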
FBPA Giardia inh: inhibitors of Giardia lamblia fructose-1,6-bisphosphate aldolase | A8B2U2 | purified Giardia FBPA | Potency, µM (highest dose often 59.6 µM), usual class: inhibitors | 290,000 tested, 0.71% active | AID 2451; further: nearly all actives have a fitted effect of over 55% in size
Target sequence (A8B2U2 whole entry, looked up): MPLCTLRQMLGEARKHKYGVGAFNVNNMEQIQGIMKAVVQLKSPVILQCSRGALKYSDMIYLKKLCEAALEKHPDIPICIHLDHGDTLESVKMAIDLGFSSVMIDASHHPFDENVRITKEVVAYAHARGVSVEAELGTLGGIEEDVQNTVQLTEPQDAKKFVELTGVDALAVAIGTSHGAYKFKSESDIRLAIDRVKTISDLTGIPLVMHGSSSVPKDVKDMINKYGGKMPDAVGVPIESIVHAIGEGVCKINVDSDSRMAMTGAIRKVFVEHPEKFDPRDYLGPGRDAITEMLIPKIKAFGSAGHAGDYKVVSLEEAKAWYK
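40 nM FBPA preincubated 10 min at RT with compound (up to 57.5 uM final), then substrate plus GAPDH/TPI/NAD/arsenate coupling and diaphorase/resazurin added. Fluorescence read after 20 min at RT, 525/598 nm.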
RE007 growth inh: less growth of the S. pombe RE007 Vpr strain; S. pombe RE007 Vpr strain, BacTiter-Glo ATP luminescence, 24 h; Potency, µM (series often up to 92.2 µM), hits mostly inhibitors; 360,000 tested, 0.21% active; active means well fitted falling curve with a large enough effect; inconclusive means small, poorly fitted or top-dose-only effect; inactive means no such curve, though single readings can be large or run the other way; further: nearly all actives have a fitted effect of over 50% in size
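Fission yeast strain RE007, carrying one chromosomally integrated HIV-1 vpr copy, was seeded at OD 0.01 in PMG+AL medium with 23 nL pinned compound. After 24 h at 30 °C and 99% humidity, viability was read by BacTiter-Glo luminescence.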
A number is an active result; n = inactive; u = inconclusive; x = no result shown; + = active, no number; [ ] = dose if it differs, or a comment. Unless noted, the call rests on the fitted dose curve; in most records, active means well fitted curve in the direction sought with a large enough effect; inconclusive means small, poorly fitted or top-dose-only effect, or another doubt; inactive means no such curve, though single readings can be large; an effect the other way counts as inactive or inconclusive.

SMILES	TbPYK inhibitor	Sm TGR inh	FMDV antiviral	HCMV antiviral	FBPA Giardia inh	RE007 growth inh
CC(=O)c1cccc(-n2c(CCC(=O)O)ccc2-c2cccs2)c1	n	5.6µM	x	n	n	n
COCCCNCCCOc1ccc(C)cc1Br	n	n	n	-63	u	n
COc1ccc(OC)c(C2=Nn3c(nnc3-c3cc(OC)ccc3OC)SC2)c1	x	x	x	x	n	x
O=C(O)c1cccnc1SC1CC(=O)N(c2ccc(OC(F)F)cc2)C1=O (stereo not given)	n	44.7µM	n	n	n	n
COc1ccccc1CNC(=O)c1cc(-c2ccccc2)nn1CC1CC(c2cccnc2)=NO1 (stereo not given)	n	x	n	n	x	n
CCC(=O)N1CCc2cc(S(=O)(=O)CCC(=O)N3CCN(c4cccc(Cl)c4)CC3)ccc21	n	n	n	n	x	x
CC(C)(C)OC(=O)NCCCC1=CC2=CC(=O)C(C)(OC(=O)c3cnc4ccccc4n3)C(=O)C2=CO1 (stereo not given)	x	x	x	x	n	x
COc1ccc(OC)c(NC(=O)CSc2cn(CC(=O)N3CCOCC3)c3ccccc23)c1	n	n	n	n	x	x
COc1ccc(CNC(=O)CS(=O)Cc2nc(-c3ccc(OC)c(OC)c3)oc2C)cc1 (stereo not given)	n	25µM	n	n	x	n
O=C(NCCOCCn1c(=O)oc2ccccc21)Nc1cccc(Cl)c1	n	n	n	n	x	x
Cc1cc(C=C2C(=O)c3ccccc3C2=O)c(C)n1-c1ccccc1	n	u	1.1µM	n	n	n
CC1=C(C(=O)Nc2cccnc2)C(c2cccc(O)c2)n2nc(SCc3ccccc3)nc2N1 (stereo not given)	n	n	n	n	x	x
COCC(=O)N1CCC[C@@]2(CCN(C(=O)Nc3cccc(F)c3)C2)C1	n	x	n	x	n	x
O=[N+]([O-])c1cc([As](=O)(O)O)ccc1O	n	32µM	n	n	n	n[18.4 µM]
COc1ccc(Br)c(C(=O)Nc2cc3c(cc2N2CCCCC2)n(C)c(=O)c(=O)n3C)c1	n	n	u	n	x	x
CC(=O)c1ccc(-n2c(CCC(=O)O)ccc2-c2ccc(Br)cc2)cc1	n	u	n	n	n	n
CN(c1ccccc1C(=O)Nc1ccccc1C(=O)NCc1ccco1)S(C)(=O)=O	n	u	n	n	n	n
CC1(C(=O)NCc2cccc(C(F)(F)F)c2)CCN1Cc1ccc2ccccc2c1 (stereo not given)	n	x	n	-72.1	x	n[18.4 µM]
C[n+]1c2ccccc2nc2ccc(NCCO)cc21	u	10µM	u	-81	u	3.5µM
O=C(C1CC(=O)N(c2ccc(F)cc2)C1)N1CCC(c2nc3ccccc3[nH]2)CC1 (stereo not given)	n	n	n	n	x	n
O=C(c1nnsc1S(=O)(=O)c1ccc(Cl)cc1)N1CCOCC1	n	11µM	16µM	n	n	n
Cc1ccc(OCC(=O)Nc2cccc(C(=O)OCc3cc(=O)n4nc(C)sc4n3)c2)cc1	n	n	13µM	n	x	x
O=C(NCCc1ccccc1)c1ccc(Cn2c(SCc3ccccc3F)nc3cccnc32)cc1	n	n	n	u	x	x
CNC(=O)c1nnsc1S(=O)(=O)c1ccc(Cl)cc1	n	0.28µM	u	-94	n	u
COc1ccc(CN(C(=O)c2ccco2)c2ccccc2)cc1	n	n	n	n	n	n
SMILES	TbPYK inhibitor	Sm TGR inh	FMDV antiviral	HCMV antiviral	FBPA Giardia inh	RE007 growth inh
C#CCNC(=O)C1CCN(c2cc(C)nc(-c3ccccc3)n2)CC1	n	x	n	-95	n	n
C=CCN1C(=O)/C(=C/c2cc(C)n(-c3cccnc3)c2C)C(=O)NC1=S	n	u	35.5µM	n	u	n
Cc1cc(CN(C)C(=O)c2cc(COc3ccc4ncccc4c3)on2)on1	n	32µM	u	-80	n	n
CCN(CC)c1ccc(C(=O)N2CCc3c([nH]c4ccccc34)C2c2ccc(F)cc2)cc1 (stereo not given)	n	n	n	u	x	x
Cc1cc2[nH]c3ccccc3c2c(C)n1	n	n	n	-98.0	n	n
CC1SC(=S)N(c2ccc(N(C)C)cc2)C1=O (stereo not given)	n	n	n	-71.4	n	u
CCOC(=O)/C=C(\C)Sc1cc(O)c2ccccc2c1O	7.1µM	0.79µM	28µM	-100	7.1µM	63µM

Assay outcomes (PubChem)
